# Source: PubChem BioAssay (Tox21)
# Values joined by “and” are separate entries in the source; they are usually repeats but may differ in a detail not shown here. Equal entries are not always repeated. Values without a mark were called inactive. Records with an inconclusive call do not appear. A call without a number means that no potency is given here. Active and inactive are the calls of the source. Unless noted, the call rests on the fitted dose curve.
# Experiments:
# [1] = Nuclear factor erythroid 2-related factor 2/antioxidant responsive element (Nrf2/ARE) small molecule agonists: luciferase reporter gene qHTS assay in human keratinocytes (AID 1919969); further: nearly all actives have a fitted effect of over 35% in size; further: potency means the concentration at half of the fitted maximal effect
# [2] = biological target: Gonadotropin-releasing hormone receptor (Homo sapiens) (UniProt P30968); assay: Human gonadotropin-releasing hormone receptor (GnRHR) small molecule agonists, calcium flux assay in GnRHR-HEK293 cells (AID 1920063); further: nearly all actives have a fitted effect of over 35% in size; further: potency means the concentration at half of the fitted maximal effect
# Sequence of Gonadotropin-releasing hormone receptor (Homo sapiens) (P30968 whole entry, looked up): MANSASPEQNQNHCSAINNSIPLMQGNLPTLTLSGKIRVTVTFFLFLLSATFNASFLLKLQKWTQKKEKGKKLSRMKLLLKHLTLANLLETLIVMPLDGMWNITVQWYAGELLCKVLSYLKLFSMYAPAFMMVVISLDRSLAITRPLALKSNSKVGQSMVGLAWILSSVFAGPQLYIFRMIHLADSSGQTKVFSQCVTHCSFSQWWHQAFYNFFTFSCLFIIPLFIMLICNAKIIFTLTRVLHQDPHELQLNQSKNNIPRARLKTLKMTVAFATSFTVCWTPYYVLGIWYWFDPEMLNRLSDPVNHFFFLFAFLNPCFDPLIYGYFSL
# How it was run: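 Compounds dissolved in DMSO are pin-transferred onto dye-loaded GnRHR-HEK293 cells, which were seeded 18 h before at 37 C/5% CO2. Calcium signal is read as fluorescence intensity at 1 s intervals for 3 min.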
# [3] = biological target: KiSS-1 receptor (Homo sapiens) (UniProt Q969F8); assay: Human kisspeptin (KISS1R) small molecule agonists, calcium flux assay in KISS1R-HEK293 cells (AID 1920064; active means well fitted activation curve with a large enough effect in the repeat runs; further: potency means the concentration at half of the fitted maximal effect)
# Sequence of KiSS-1 receptor (Homo sapiens) (Q969F8 whole entry, looked up): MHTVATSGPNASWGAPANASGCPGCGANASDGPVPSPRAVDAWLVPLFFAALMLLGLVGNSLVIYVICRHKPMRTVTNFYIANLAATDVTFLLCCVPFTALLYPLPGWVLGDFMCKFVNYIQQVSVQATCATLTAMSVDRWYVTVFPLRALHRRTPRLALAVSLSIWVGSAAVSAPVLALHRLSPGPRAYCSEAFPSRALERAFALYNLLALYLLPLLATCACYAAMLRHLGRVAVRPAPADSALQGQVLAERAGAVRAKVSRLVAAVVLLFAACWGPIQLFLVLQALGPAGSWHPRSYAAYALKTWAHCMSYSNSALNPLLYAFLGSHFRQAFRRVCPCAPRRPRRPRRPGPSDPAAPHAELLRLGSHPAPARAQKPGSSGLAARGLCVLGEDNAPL
# How it was run: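 Cell line: HEK293, stable human KISS1R. Dye loading 1 h at 37 C after 18 h culture. Read: kinetic fluorescence, 480/540 nm, 3 min at 1 s intervals.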
# [4] = G protein-coupled receptor (GPCR) small molecule agonists, calcium flux assay: HEK293 wild type cell line counter screen (AID 1920065); further: potency means the concentration at half of the fitted maximal effect
# How it was run: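 Tox21 10K compounds, 15 concentrations each in triplicate, pin-transferred in DMSO onto dye-loaded cells; kinetic read at 480/540 nm for 3 min, 1 s intervals.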
# [5] = p53 small molecule agonists, cell-based qHTS assay with human liver microsomes (AID 1963577);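 further: p53 response element beta-lactamase reporter cells with liver microsomes plus NADPH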
# How it was run: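 p53RE-bla cells; 5 h settle, 37 C/5% CO2; cpd + HLM 0.5 mg/mL + NADPH 0.5 mg/mL (final); 16 h 37 C; LiveBLAzer 2 h RT dark; fluorescence readout.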
# [6] = p53 small molecule agonists, cell-based qHTS assay with rat liver microsomes (AID 1963578)
# How it was run: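 Rat liver microsome activation: microsomes 0.5 mg/mL, NADPH 0.5 mg/mL final; p53RE-bla cells, 16 h 37 C; LiveBLAzer readout, 2 h RT dark.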
# [7] = p53 small molecule agonists, cell-based qHTS assay with human liver microsomes: qHTS cell viability counter screen (AID 1963579); further: nearly all actives have a fitted effect of over 45% in size; further: potency means the concentration at half of the fitted maximal effect
# How it was run: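 Luminescent CellTiter-Glo read-out, 30 min at room temperature, gauged cytotoxicity in p53RE-bla cells exposed 16 h at 37 C to DMSO-dissolved compounds with metabolic activation by human liver microsomes and NADPH, each 0.5 mg/mL final.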
# [8] = p53 small molecule agonists, cell-based qHTS assay with rat liver microsomes: qHTS cell viability counter screen (AID 1963580); further: nearly all actives have a fitted effect of over 45% in size
# How it was run: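 Cytotoxicity counter screen: intracellular ATP read by CellTiter-Glo luminescence in the p53 reporter wells. HCT-116 p53RE-bla cells were treated for 16 h at 37 C alongside rat liver microsomes and NADPH, each 0.5 mg/mL final.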
# [9] = p53 small molecule agonists, cell-based qHTS assay: qHTS cell viability counter screen (AID 1963581); further: nearly all actives have a fitted effect of over 45% in size
# How it was run: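 ATP content measured by luminescence in HCT-116 p53RE-bla cells treated 16 h at 37 C, same wells as the reporter screen.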
# [10] = p53 small molecule agonists, cell-based qHTS assay (AID 1963582; active means well fitted activation curve with a large enough effect in the signal ratio in the repeat runs, not every such curve was filed as active; the % refers to the signal ratio)
# How it was run: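 16 h compound exposure (37 C) of p53 response element–bla cells, preceded by 5 h recovery at 37 C/5% CO2; read-out via LiveBLAzer B/G FRET substrate, 2 h RT, fluorescence intensity.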
# [11] = biological target: 5-hydroxytryptamine receptor 2A (Homo sapiens) (UniProt P28223); assay: 5-hydroxytryptamine receptor 2A (HTR2A) small molecule antagonists, cell-based qHTS assay (AID 1963586); further: nearly all actives have a fitted effect of over 45% in size; further: potency means the concentration at half of the fitted maximal effect
# Sequence of 5-hydroxytryptamine receptor 2A (Homo sapiens) (P28223 whole entry, looked up): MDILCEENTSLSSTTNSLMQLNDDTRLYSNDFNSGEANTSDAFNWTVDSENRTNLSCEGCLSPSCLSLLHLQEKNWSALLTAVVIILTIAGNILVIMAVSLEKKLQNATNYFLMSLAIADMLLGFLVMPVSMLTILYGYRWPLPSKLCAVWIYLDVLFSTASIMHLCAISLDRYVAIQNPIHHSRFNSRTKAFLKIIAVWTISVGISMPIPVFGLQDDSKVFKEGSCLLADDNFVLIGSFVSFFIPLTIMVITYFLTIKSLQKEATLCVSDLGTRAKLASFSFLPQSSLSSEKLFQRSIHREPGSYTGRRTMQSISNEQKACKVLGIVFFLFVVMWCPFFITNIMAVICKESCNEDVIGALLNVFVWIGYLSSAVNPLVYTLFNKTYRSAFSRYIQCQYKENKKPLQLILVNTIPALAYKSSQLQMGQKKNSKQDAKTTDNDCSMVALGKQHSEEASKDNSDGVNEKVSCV
# How it was run: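 CHO cells stably expressing human HTR2A were plated for 18 h at 37 C, then loaded with calcium dye for 1 h. Compounds were preincubated 5 min at room temperature before DOI (4 nM solution) was added. Kinetic fluorescence was read for 3 min.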
# [12] = biological target: 5-hydroxytryptamine receptor 2A (Homo sapiens) (UniProt P28223); assay: 5-hydroxytryptamine receptor 2A (HTR2A) small molecule agonists, cell-based qHTS assay (AID 1963587); further: nearly all actives have a fitted effect of over 30% in size; further: potency means the concentration at half of the fitted maximal effect
# How it was run: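 Kinetic calcium-flux fluorescence (2 min, 1 sec intervals) after compound addition in agonist mode. HTR2A-CHO cells were cultured 18 h, then dye-loaded 1 h at 37 C.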
# [13] = biological target: Muscarinic acetylcholine receptor M1 (Homo sapiens) (UniProt P11229); assay: Cholinergic receptor muscarinic 1 (CHRM1) small molecule antagonists, cell-based qHTS assay (AID 1963588); further: nearly all actives have a fitted effect of over 40% in size
# Sequence of Muscarinic acetylcholine receptor M1 (Homo sapiens) (P11229 whole entry, looked up): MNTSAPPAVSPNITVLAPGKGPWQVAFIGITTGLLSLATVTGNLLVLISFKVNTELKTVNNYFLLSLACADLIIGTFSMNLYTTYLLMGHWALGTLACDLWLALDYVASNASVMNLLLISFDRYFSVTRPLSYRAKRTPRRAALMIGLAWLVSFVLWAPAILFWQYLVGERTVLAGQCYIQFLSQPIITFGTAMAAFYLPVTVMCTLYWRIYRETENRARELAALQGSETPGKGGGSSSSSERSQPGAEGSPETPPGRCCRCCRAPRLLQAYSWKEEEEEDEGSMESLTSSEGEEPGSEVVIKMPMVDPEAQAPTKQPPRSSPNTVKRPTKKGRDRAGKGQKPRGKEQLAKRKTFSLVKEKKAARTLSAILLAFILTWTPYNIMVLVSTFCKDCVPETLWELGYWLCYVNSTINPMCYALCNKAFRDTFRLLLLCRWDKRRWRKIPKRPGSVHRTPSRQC
# How it was run: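 Compounds were tested at 15 concentrations in three independent runs. Dye-loaded CHRM1-CHO cells were exposed 5 min at room temperature before stimulation by acetylcholine added at 50nM. Intracellular calcium was read kinetically on FDSS for 3 min.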
# [14] = biological target: Muscarinic acetylcholine receptor M1 (Homo sapiens) (UniProt P11229); assay: Cholinergic receptor muscarinic 1 (CHRM1) small molecule agonists, cell-based qHTS assay (AID 1963589); further: nearly all actives have a fitted effect of over 35% in size; further: potency means the concentration at half of the fitted maximal effect
# How it was run: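 Homogeneous fluorescence calcium flux, agonist mode. Human M1-expressing CHO cells; compound dosed at 15 concentrations, three independent runs; signal sampled every 1 sec.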
# [15] = biological target: Beta-2 adrenergic receptor (Homo sapiens) (UniProt P07550); assay: Adrenergic beta2 receptor (ADRB2) small molecule antagonists, cell-based qHTS assay (AID 1963592); further: series mostly up to about 92 µM; nearly all actives have a fitted effect of over 50% in size
# Sequence of Beta-2 adrenergic receptor (Homo sapiens) (P07550 whole entry, looked up): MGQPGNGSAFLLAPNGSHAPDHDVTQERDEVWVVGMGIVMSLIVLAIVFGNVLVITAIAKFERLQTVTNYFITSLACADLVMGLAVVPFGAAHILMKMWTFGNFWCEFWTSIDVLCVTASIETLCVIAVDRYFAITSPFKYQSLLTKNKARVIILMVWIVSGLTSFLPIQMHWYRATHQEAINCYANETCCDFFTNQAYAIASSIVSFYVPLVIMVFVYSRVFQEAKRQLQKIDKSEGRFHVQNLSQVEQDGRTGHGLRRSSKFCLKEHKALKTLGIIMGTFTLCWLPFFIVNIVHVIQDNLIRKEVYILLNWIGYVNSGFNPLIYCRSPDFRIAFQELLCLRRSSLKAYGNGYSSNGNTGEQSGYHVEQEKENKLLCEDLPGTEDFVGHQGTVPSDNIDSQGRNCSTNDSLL
# How it was run: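 Assay format: CHO-ADRB2 cells, 18-20hr seeding at 37C/5% CO2, then compound plus 1nM isoproterenol agonist mix for 0.5hr RT. Homogeneous time-resolved fluorescence cAMP detection after 1hr, expressed as 665/615 nm ratio.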
# [16] = cAMP Responsive Elements (CRE) small molecule agonists, cell-based qHTS assay (AID 1963590)
# How it was run: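 HEK 293T cells stably bearing CRE-bla were plated at 2,000 cells per well and rested 18 h. Compounds, positive controls or DMSO were added for 3 h at 37 C. LiveBLAzer B/G substrate was then loaded for 2 h at room temperature.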
# [17] = cAMP Responsive Elements (CRE) small molecule antagonists, cell-based qHTS assay (AID 1963591; active means well fitted inhibition curve with a large enough effect in the signal ratio in the repeat runs, not every such curve was filed as active; the % refers to the signal ratio)
# How it was run: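 First, CRE-bla HEK293T cells settled 18 h at 37 C. Next, compound and 0.25 uM final NKH477 were applied for 3 h. Last, LiveBLAzer B/G substrate was loaded for 2 h at room temperature.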
# [18] = biological target: D(2) dopamine receptor (Homo sapiens) (UniProt P14416); assay: Dopamine D2 receptor (DRD2) small molecule agonists, cell-based qHTS assay (AID 1963594); further: nearly all actives have a fitted effect of over 35% in size
# Sequence of D(2) dopamine receptor (Homo sapiens) (P14416 whole entry, looked up): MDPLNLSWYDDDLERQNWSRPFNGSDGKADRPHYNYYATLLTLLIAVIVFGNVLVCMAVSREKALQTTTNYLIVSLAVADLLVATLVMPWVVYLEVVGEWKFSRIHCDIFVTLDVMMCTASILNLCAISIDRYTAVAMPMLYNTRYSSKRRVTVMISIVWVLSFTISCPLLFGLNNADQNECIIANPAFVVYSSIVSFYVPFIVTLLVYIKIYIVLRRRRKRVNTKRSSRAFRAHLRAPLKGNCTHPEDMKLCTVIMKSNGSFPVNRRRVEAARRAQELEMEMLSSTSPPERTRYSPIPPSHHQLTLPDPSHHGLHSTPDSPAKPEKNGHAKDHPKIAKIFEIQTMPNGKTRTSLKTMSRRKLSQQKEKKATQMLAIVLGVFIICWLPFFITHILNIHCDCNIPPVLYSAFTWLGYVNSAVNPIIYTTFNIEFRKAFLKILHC
# How it was run: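 cAMP accumulation in DRD2-HEK293 cells measured by HTRF after 1 h detection; compounds added 10 min before NKH477 (200nM […]) forskolin-analogue stimulation, 30 min at room temperature, with Ro20-1724 present at 0.1 mM final.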
# [19] = biological target: D(2) dopamine receptor (Homo sapiens) (UniProt P14416); assay: Dopamine D2 receptor (DRD2) small molecule antagonists, cell-based qHTS assay (AID 1963595; active means well fitted inhibition curve with a large enough effect in the signal ratio in the repeat runs, with a control signal flat; the % refers to the signal ratio)
# How it was run: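 Stable D2 receptor HEK293 line, 24 h after seeding. Compound preincubated 10 min, then quinpirole (12 nM) with forskolin analogue NKH477 (200 nM), 30 min, room temperature. Detection by time-resolved FRET of cAMP.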
smiles,measurement,setting,value
Cc1cc2nc3c(=O)[nH]c(=O)nc-3n(C[C@H](O)[C@H](O)[C@H](O)CO)c2cc1C,Potency,[1],inactive
same,Potency,[2],17.2 µM (active) and 11.4 µM (active) and 8.27 µM (active)
same,Potency,[3],24.3 µM (active) and 22.8 µM (active)
same,Potency,[4],38.5 µM (active) and 32.2 µM (active) and 9.28 µM (active)
same,activation,[5],-6.49% [at 13.5 µM]
same,activation,[6],-5.55% [at 13.6 µM]
same,Potency,[7],inactive
same,Potency,[8],inactive
same,Potency,[9],inactive
same,Potency,[10],inactive
same,Potency,[11],inactive
same,Potency,[12],6.1 µM (active) and 16.1 µM (active) and 11.7 µM (active)
same,Potency,[13],inactive
same,Potency,[14],24.3 µM (active) and 20.3 µM (active) and 11.7 µM (active)
same,"activity change, negative = inhibition",[15],-10.6% [at 19 µM]
O=[N+]([O-])c1ccc(O)cc1,Potency,[1],inactive
same,Potency,[2],inactive
same,Potency,[3],inactive
same,Potency,[4],inactive
same,Potency,[5],inactive
same,Potency,[6],inactive
same,Potency,[7],inactive
same,Potency,[8],inactive
same,Potency,[9],inactive
same,Potency,[10],inactive
same,Potency,[11],inactive
same,Potency,[12],inactive
same,Potency,[13],inactive
same,Potency,[14],inactive
same,Potency,[16],inactive
same,Potency,[17],inactive
same,Potency,[15],inactive
same,Potency,[18],inactive
C=Cc1ccc(S(=O)(=O)O)cc1,Potency,[1],inactive
same,Potency,[2],inactive
same,Potency,[3],inactive
same,Potency,[4],inactive
same,Potency,[5],inactive
same,Potency,[6],inactive
same,Potency,[7],inactive
same,Potency,[8],inactive
same,Potency,[9],inactive
same,Potency,[10],inactive
same,Potency,[11],inactive
same,Potency,[12],inactive
same,Potency,[14],inactive
same,Potency,[16],inactive
same,Potency,[15],inactive
same,Potency,[18],inactive
same,Potency,[19],inactive
COC(=O)NCCC[Si](OC)(OC)OC,Potency,[1],54.5 µM (active)
same,Potency,[2],inactive
same,Potency,[3],inactive
same,Potency,[4],inactive
same,Potency,[5],inactive
same,Potency,[6],inactive
same,Potency,[7],20.4 µM (active)
same,Potency,[8],inactive
same,Potency,[9],inactive
same,Potency,[10],inactive
same,Potency,[12],inactive
same,Potency,[13],inactive
same,Potency,[14],inactive
same,Potency,[16],inactive
same,Potency,[15],inactive
same,Potency,[18],inactive
same,Potency,[19],inactive
O=C1Nc2ccc(Cl)cc2[C@@](C#CC2CC2)(C(F)(F)F)O1,Potency,[1],inactive
same,Potency,[2],inactive
same,Potency,[3],inactive
same,Potency,[4],inactive
same,Potency,[5],inactive
same,Potency,[6],inactive
same,Potency,[7],inactive
same,Potency,[8],inactive
same,Potency,[9],inactive
same,Potency,[10],inactive
same,Potency,[11],14.5 µM (active)
same,Potency,[14],inactive
same,Potency,[15],inactive
O=C(/C=C/c1ccc(O)c(O)c1)O[C@@H](C(=O)O)[C@@H](OC(=O)/C=C/c1ccc(O)c(O)c1)C(=O)O,Potency,[1],inactive
same,Potency,[2],inactive
same,Potency,[3],inactive
same,Potency,[4],inactive
same,Potency,[5],inactive
same,Potency,[6],inactive
same,Potency,[7],inactive
same,Potency,[8],inactive
same,Potency,[9],inactive
same,Potency,[10],inactive
same,Potency,[12],inactive
same,Potency,[13],inactive
same,Potency,[14],inactive
same,Potency,[16],inactive
same,Potency,[17],inactive
same,Potency,[15],inactive
CCCCN(CCCC)CC(O)c1cc(Cl)cc2c1-c1ccc(Cl)cc1/C2=C/c1ccc(Cl)cc1 (configuration not stated),Potency,[1],inactive
same,Potency,[2],inactive
same,Potency,[3],inactive
same,Potency,[4],inactive
same,Potency,[5],inactive
same,Potency,[6],inactive
same,Potency,[7],inactive
same,Potency,[8],inactive
same,Potency,[9],inactive
same,Potency,[10],inactive
same,Potency,[11],inactive
same,Potency,[12],inactive
same,Potency,[13],inactive
same,Potency,[14],inactive
same,Potency,[18],inactive
same,Potency,[19],inactive
